In PubChem BioAssay (Tox21):
Values joined by “and” are separate entries in the source; they are usually repeats but may differ in a detail not shown here. Equal values may be shown once. Records with an inconclusive call do not appear. A call without a number means that no potency is given here. The source holds several records for some structures; these can differ, active in one and inactive in another. Active and inactive are the calls of the source. Calls come from the whole dose curve; as a rule, active = well fitted curve in the direction sought with a large enough effect in the repeat runs; inconclusive = weak or mixed curves; inactive = no such curve, though single readings can be large; an effect the other way counts as inactive or inconclusive.

Experiments:
[1] = A CellTox Green Cytotoxicity Assay to monitor cytotoxicity in HEK293 cells - 32 hour (AID 1224881); settings: CellTox Green fluorescence; series mostly up to 76.8 µM; note: nearly all actives have a fitted effect of over 40% in size
How it was run: (§1)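 Each value comes from one timepoint of a single continuous run in which HEK293 cells with CellTox Green were exposed to compound for up to 40 h at 37 C, dye fluorescence rising with cell death.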

[2] = A CellTox Green Cytotoxicity Assay to monitor cytotoxicity in HepG2 cells - 0 hour (AID 1224882); settings: CellTox Green fluorescence; series mostly up to 76.8 µM; note: nearly all actives have a fitted effect of over 35% in size
How it was run: (§2)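 Continuous culture of HepG2 cells with a membrane-impermeant DNA dye; rising fluorescence marks dead cells. Compound exposure lasted up to 40 h at 37 C, with reads every 8 h from 0 h.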

[3] = A CellTox Green Cytotoxicity Assay to monitor cytotoxicity in HepG2 cells - 32 hour (AID 1224883); settings: CellTox Green fluorescence; series mostly up to 76.8 µM; note: nearly all actives have a fitted effect of over 50% in size
How it was run: as §2

[4] = A CellTox Green Cytotoxicity Assay to monitor cytotoxicity in HEK293 cells - 8 hour (AID 1224884); settings: CellTox Green fluorescence; series mostly up to 76.8 µM; note: nearly all actives have a fitted effect of over 35% in size
How it was run: as §1

[5] = qHTS RealTime-Glo MT Cell Viability Assay in HepG2 cells - 16 hour (AID 1224885); settings: RealTime-Glo luminescence; series mostly up to 76.8 µM; note: nearly all actives have a fitted effect of over 50% in size
How it was run: (§3)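 HepG2 cells were seeded at 600 cells/well together with NanoLuc luciferase and a cell-permeant prosubstrate, preincubated 5 h at 37 C/5% CO2, then pin-dosed with compounds in DMSO. Nonlytic luminescence from viable cells was read at each time point.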

[6] = qHTS RealTime-Glo MT Cell Viability Assay in HEK293 cells - 24 hour (AID 1224886); settings: RealTime-Glo luminescence; series mostly up to 76.8 µM; note: nearly all actives have a fitted effect of over 50% in size
How it was run: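 HEK293 cells were seeded at 600 cells/well together with NanoLuc luciferase and cell-permeant prosubstrate, preincubated 5 h at 37 C/5% CO2, then given compound in DMSO by pintool. Luminescence from viable-cell prosubstrate reduction was read repeatedly over 40 h.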

[7] = qHTS RealTime-Glo MT Cell Viability Assay in HEK293 cells - 8 hour (AID 1224887); settings: RealTime-Glo luminescence; series mostly up to 76.8 µM; note: nearly all actives have a fitted effect of over 50% in size
How it was run: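 qHTS format; HEK293 cells with NanoLuc/prosubstrate reagent, 37 C/5% CO2 for 5 h pre-dosing; compounds 23 nL in DMSO; luminescence at each time point reflects viable cells.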

[8] = A CellTox Green Cytotoxicity Assay to monitor cytotoxicity in HEK293 cells - 16 hour (AID 1224888); settings: CellTox Green fluorescence; series mostly up to 76.8 µM; note: nearly all actives have a fitted effect of over 35% in size
How it was run: as §1

[9] = qHTS RealTime-Glo MT Cell Viability Assay in HepG2 cells - 0 hour (AID 1224889); settings: RealTime-Glo luminescence; series mostly up to 76.8 µM; note: nearly all actives have a fitted effect of over 50% in size
How it was run: as §3

[10] = A CellTox Green Cytotoxicity Assay to monitor cytotoxicity in HepG2 cells - 8 hour (AID 1224890); settings: CellTox Green fluorescence; series mostly up to 76.8 µM; note: nearly all actives have a fitted effect of over 45% in size
How it was run: as §2
Potency is the fitted concentration of half-maximal effect.

| SMILES | Potency [1] | Potency [2] | Potency [3] | Potency [4] | Potency [5] | Potency [6] | Potency [7] | Potency [8] | Potency [9] | Potency [10] |
| --- | --- | --- | --- | --- | --- | --- | --- | --- | --- | --- |
| N#CC1(c2ccc(F)cc2)CCC(=O)CC1 | inactive | inactive | inactive | inactive | inactive | inactive | inactive | inactive | inactive | inactive |
| Cc1ccc(O)c(C(C)(C)C)c1 | 43.6 µM (active) | inactive | 43.6 µM (active) and 34.7 µM (active) | inactive | inactive | inactive | inactive | inactive |  | 48.9 µM (active) and 38.9 µM (active) |
| O=C(O)c1cc(O)c2c(c1)C(=O)c1cccc(O)c1C2=O | inactive | inactive | inactive | inactive | inactive | inactive | inactive |  | inactive | inactive |
| OCCN1CCN(CC/C=C2/c3ccccc3Sc3ccc(C(F)(F)F)cc32)CC1 | 26.8 µM (active) | inactive | 15.1 µM (active) | 23.9 µM (active) | 23.9 µM (active) | 19 µM (active) | 21.3 µM (active) | 26.8 µM (active) |  | 23.9 µM (active) |
| C[C@]12CCC(=O)C=C1CC[C@@H]1[C@@H]2[C@@H](O)C[C@@]2(C)[C@H]1CC[C@]2(O)C(=O)COC(=O)CCC(=O)O | inactive | inactive | inactive | inactive | inactive | inactive | inactive |  | 3.38 µM (active) |  |
| O=C(c1ccc(O)cc1O)c1ccc(O)cc1O | inactive | inactive | inactive | inactive | inactive | inactive | inactive |  | inactive | inactive |
| O=C(OCC1CO1)C1CCCCC1C(=O)OCC1CO1 (configuration not stated) | inactive | inactive | inactive | inactive | inactive | inactive | inactive | inactive |  | inactive |
| COc1c(C)c2c(c(O)c1C/C=C(\C)CCC(=O)O)C(=O)OC2 | inactive | inactive | inactive | inactive | inactive | inactive | inactive | inactive |  | inactive |
| Clc1ccc2nsnc2c1NC1=NCCN1 | inactive | inactive | inactive | inactive | inactive | inactive | inactive | inactive |  | inactive |
| CC(C)c1ccc2c(c1)CC[C@H]1[C@](C)(CN)CCC[C@]21C | 19.5 µM (active) | inactive | 12.3 µM (active) | 38.9 µM (active) | 17.4 µM (active) | 12.3 µM (active) | 21.9 µM (active) | 24.5 µM (active) |  | 43.6 µM (active) |
| CCCCCCCCCCCC[N+](C)(C)CCCCCCCCCCCC | 15.5 µM (active) | inactive | 7.76 µM (active) | 19.5 µM (active) | 8.71 µM (active) | 6.92 µM (active) | 17.4 µM (active) | 17.4 µM (active) |  | 19.5 µM (active) |
| Cc1onc(-c2ccccc2Cl)c1C(=O)N[C@@H]1C(=O)N2[C@@H]1SC(C)(C)[C@@H]2C(=O)O | inactive | inactive | inactive | inactive | inactive | inactive | inactive | inactive | inactive | inactive |
| Cc1cc(N)c(S(=O)(=O)O)cc1Cl | inactive | inactive | inactive | inactive | inactive | inactive | inactive |  | inactive | inactive |
| CCC(C)(C)C1CCCCC1OC(C)=O (configuration not stated) | inactive | inactive | inactive | inactive | inactive | inactive | inactive | inactive |  | inactive |
| Nc1cc(C(F)(F)F)ccc1S | inactive | inactive | inactive | inactive | inactive | inactive | inactive |  | inactive | inactive |
| O=C(O)c1ccc(Cl)c(Cl)c1 | inactive | inactive | inactive | inactive | inactive | inactive | inactive | inactive | inactive | inactive |
| CCc1oc2ccccc2c1C(=O)c1cc(Br)c(O)c(Br)c1 | inactive | inactive | inactive | inactive | inactive | inactive | inactive | inactive |  | inactive |
| Cc1onc(-c2c(Cl)cccc2Cl)c1C(=O)N[C@@H]1C(=O)N2[C@@H]1SC(C)(C)[C@@H]2C(=O)O | inactive | inactive | inactive | inactive | inactive | inactive | inactive | inactive |  | inactive |
| CCCCCOC(=O)CCCC | inactive | inactive | inactive | inactive | inactive | inactive | inactive | inactive | inactive | inactive |
| Cc1oc(-c2ccccc2)nc1CCC(=O)c1ccc(CC2SC(=O)NC2=O)cc1 (configuration not stated) | inactive | inactive | inactive | inactive | inactive | inactive | inactive | inactive |  | inactive |
| COC(=O)C1=C(C)NC(C)=C(C(=O)OCC(C)C)C1c1ccccc1[N+](=O)[O-] (configuration not stated) | 49 µM (active) and inactive | inactive | inactive | inactive | 43.6 µM (active) | 24.5 µM (active) | 21.9 µM (active) | inactive |  | inactive |
| CCCCN1CCCC[C@H]1C(=O)Nc1c(C)cccc1C | inactive | inactive | inactive | inactive | inactive | inactive | inactive |  | inactive | inactive |
| Oc1cccc2cc3cccc(O)c3c(O)c12 | inactive | inactive | inactive | inactive | inactive | inactive | inactive |  | inactive | inactive |

| SMILES | Potency [1] | Potency [2] | Potency [3] | Potency [4] | Potency [5] | Potency [6] | Potency [7] | Potency [8] | Potency [9] | Potency [10] |
| --- | --- | --- | --- | --- | --- | --- | --- | --- | --- | --- |
| [Cl][Bi]([Cl])([c]1ccccc1)([c]1ccccc1)[c]1ccccc1 | 24.4 µM (active) | inactive | 6.13 µM (active) | 43.4 µM (active) | 7.71 µM (active) | 3.07 µM (active) | 21.7 µM (active) | 43.4 µM (active) |  | 15.4 µM (active) |
| C[n+]1ccn(Cc2ccccc2)c1 | inactive | inactive | inactive | inactive | inactive | inactive | inactive |  | inactive | inactive |
| CCCCCCCC[N+](CCCCCCCC)(CCCCCCCC)CCCCCCCC | 15.5 µM (active) | inactive | 21.8 µM (active) | 24.5 µM (active) | 24.5 µM (active) | 6.15 µM (active) | 12.3 µM (active) | 21.8 µM (active) |  | 34.6 µM (active) |
| O=C(NO)C1(NS(=O)(=O)c2ccc(Oc3ccc(F)cc3)cc2)CCOCC1 | inactive | inactive | inactive | inactive | inactive | inactive | inactive |  | inactive | inactive |
| CN(C)c1ccc(SC#N)cc1 | inactive | inactive | inactive | inactive | inactive | inactive | inactive | inactive |  | inactive |
| CCCCC(CC)CN=C(N)NC(N)=NCCCCCCN=C(N)NC(N)=NCC(CC)CCCC (configuration not stated) | 9.52 µM (active) | inactive | 8.49 µM (active) | 13.4 µM (active) | 10.7 µM (active) | 5.35 µM (active) | 8.49 µM (active) | 8.49 µM (active) |  | 10.7 µM (active) |
| NNC(=O)c1cccc(C(=O)NN)c1 | inactive | inactive | inactive | inactive | inactive | inactive | inactive |  | inactive | inactive |
| Cc1cccc(N(C)C(=S)Oc2ccc3c(c2)C2CCC3C2)c1 (configuration not stated) | inactive | inactive | inactive | inactive | inactive | inactive | inactive | inactive | inactive | inactive |
| O=c1[nH]cnc2nc[nH]c12 | inactive | inactive | inactive | inactive | inactive | inactive | inactive | inactive |  | inactive |
| CCCCCCCCS(=O)C(C)Cc1ccc2c(c1)OCO2 (configuration not stated) | inactive | inactive | inactive | inactive | inactive |  |  | inactive |  | inactive |
| NNc1nc(-c2ccccc2)cs1 | inactive | inactive | inactive | inactive | inactive |  |  | inactive | inactive | inactive |
| C/C(=C(/OCCOc1ccc(Cl)cc1)c1ccc(Cl)cc1Cl)n1ccnc1 | inactive | inactive | inactive | inactive | inactive |  |  |  | inactive | inactive |
| Cn1cc(C(=O)[C@@H]2CCc3nc[nH]c3C2)c2ccccc21 | inactive | inactive | inactive | inactive | inactive |  |  | inactive |  | inactive |
| Nc1nc2ccccc2n1Cc1ccc(F)cc1 | inactive | inactive | 23.9 µM (active) | inactive | inactive |  | inactive |  |  | inactive |
| CC(C)n1nc(-c2cc3cc(O)ccc3[nH]2)c2c(N)ncnc21 | inactive | inactive | 23.9 µM (active) | inactive | inactive | 0.301 µM (active) |  | inactive | inactive | inactive |
| CCN(CC)CCNC(=O)c1c(C)[nH]c(/C=C2\C(=O)Nc3ccc(F)cc32)c1C | 23.9 µM (active) | 21.3 µM (active) | 10.7 µM (active) | 23.9 µM (active) | 21.3 µM (active) | 9.52 µM (active) | 21.3 µM (active) |  |  | 19 µM (active) |
| COc1ccc(CN2CCN(C(c3ccc(F)cc3)c3ccc(F)cc3)CC2)c(OC)c1OC | inactive | inactive | 10.7 µM (active) | inactive |  | 9.52 µM (active) | 19 µM (active) | inactive | inactive | inactive |
| CC(C)CCCCCCCCCCCCCCC(=O)O | inactive | inactive | inactive | inactive | inactive |  | inactive | inactive | inactive | inactive |
| CCN(C(=O)N(CC)c1ccccc1)c1ccccc1 | inactive | inactive | inactive | inactive | inactive |  |  |  | inactive | inactive |
| ON=C1CCCC1 | inactive | inactive | inactive | inactive | inactive | 22.6 µM (active) |  | inactive | inactive | inactive |
| Cc1ccc(-n2nc(C(C)(C)C)cc2NC(=O)Nc2ccc(OCCN3CCOCC3)c3ccccc23)cc1 | inactive | inactive | inactive | inactive | inactive |  |  | inactive |  | inactive |
| Cc1[nH]nc2c1N=C(c1ccccc1Cl)c1cc([N+](=O)[O-])ccc1N2 | inactive | inactive | inactive | inactive | inactive |  | inactive |  | inactive | inactive |
| CCOC(=O)/C=C(C)/C=C/C=C(C)/C=C/c1c(C)cc(OC)c(C)c1C | inactive | inactive | inactive | inactive | inactive |  | inactive | inactive |  | inactive |
